Experimental findings from ChEMBL document CHEMBL2218924, “A broad activity screen in support of a chemogenomic map for kinase signalling research and drug discovery” (Biochem J, 2013) are described below.

The target in test [1] is T1, Ephrin type-B receptor 1 (Homo sapiens) (UniProt P54762).
T1 sequence (whole entry): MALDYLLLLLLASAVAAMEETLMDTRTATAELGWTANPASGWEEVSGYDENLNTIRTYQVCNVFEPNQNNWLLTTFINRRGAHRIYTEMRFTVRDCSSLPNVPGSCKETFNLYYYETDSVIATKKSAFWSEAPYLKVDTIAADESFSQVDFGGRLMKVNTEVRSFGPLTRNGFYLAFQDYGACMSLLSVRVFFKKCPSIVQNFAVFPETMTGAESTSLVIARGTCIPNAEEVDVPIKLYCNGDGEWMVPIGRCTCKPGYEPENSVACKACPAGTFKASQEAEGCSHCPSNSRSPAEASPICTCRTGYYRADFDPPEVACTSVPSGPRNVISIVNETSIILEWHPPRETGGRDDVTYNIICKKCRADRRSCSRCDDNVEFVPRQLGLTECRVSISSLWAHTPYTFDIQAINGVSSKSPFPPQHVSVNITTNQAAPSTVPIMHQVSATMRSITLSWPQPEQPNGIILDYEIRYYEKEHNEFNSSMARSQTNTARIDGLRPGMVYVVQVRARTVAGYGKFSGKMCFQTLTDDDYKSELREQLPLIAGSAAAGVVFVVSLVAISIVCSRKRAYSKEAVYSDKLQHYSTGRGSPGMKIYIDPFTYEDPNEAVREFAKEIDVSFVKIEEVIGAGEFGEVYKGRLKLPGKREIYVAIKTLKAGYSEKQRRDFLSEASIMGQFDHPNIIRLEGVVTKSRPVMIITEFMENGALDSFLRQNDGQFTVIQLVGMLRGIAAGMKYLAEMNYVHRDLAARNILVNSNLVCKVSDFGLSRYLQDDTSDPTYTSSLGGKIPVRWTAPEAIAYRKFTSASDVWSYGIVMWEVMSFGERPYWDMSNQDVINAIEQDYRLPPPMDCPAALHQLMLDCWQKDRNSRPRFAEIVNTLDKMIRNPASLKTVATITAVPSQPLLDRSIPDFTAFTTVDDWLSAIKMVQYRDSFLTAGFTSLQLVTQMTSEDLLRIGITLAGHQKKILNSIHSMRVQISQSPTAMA
The following applies: at 10 µM.

The target in test [2] is T2, Ephrin type-B receptor 2 (Homo sapiens) (UniProt P29323).
T2 sequence (whole entry): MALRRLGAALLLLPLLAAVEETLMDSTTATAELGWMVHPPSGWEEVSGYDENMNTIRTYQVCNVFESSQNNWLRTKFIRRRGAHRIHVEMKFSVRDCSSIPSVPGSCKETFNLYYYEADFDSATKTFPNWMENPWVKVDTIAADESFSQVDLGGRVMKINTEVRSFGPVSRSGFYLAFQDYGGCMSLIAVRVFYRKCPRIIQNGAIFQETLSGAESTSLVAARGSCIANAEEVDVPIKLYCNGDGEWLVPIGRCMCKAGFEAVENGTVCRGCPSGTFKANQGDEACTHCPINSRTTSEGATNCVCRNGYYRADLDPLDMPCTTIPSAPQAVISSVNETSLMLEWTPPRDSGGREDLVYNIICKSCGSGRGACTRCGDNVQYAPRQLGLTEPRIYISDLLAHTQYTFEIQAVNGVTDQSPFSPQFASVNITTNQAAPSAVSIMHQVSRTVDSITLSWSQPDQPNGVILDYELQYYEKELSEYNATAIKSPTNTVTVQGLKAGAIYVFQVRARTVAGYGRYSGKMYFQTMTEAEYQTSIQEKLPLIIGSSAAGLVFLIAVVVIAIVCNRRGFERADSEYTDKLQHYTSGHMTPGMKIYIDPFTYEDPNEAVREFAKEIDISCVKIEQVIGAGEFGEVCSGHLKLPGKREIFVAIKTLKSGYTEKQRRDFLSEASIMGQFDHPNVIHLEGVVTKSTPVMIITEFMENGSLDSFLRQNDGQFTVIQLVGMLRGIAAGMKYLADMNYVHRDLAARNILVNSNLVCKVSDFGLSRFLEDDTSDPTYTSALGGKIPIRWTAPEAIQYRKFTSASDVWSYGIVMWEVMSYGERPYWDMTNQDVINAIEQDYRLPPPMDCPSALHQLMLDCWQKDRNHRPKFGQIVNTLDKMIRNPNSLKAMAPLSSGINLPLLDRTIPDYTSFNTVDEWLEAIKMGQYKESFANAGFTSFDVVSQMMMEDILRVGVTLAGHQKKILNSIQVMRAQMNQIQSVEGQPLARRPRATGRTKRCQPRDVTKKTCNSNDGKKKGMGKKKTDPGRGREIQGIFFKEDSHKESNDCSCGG
The following applies: at 1 µM.

The target in test [3] is T2, Ephrin type-B receptor 2 (Homo sapiens). The following applies: at 10 µM.
In test [4] the target is T3, Ephrin type-B receptor 3 (Homo sapiens) (UniProt P54753).
T3 sequence (whole entry): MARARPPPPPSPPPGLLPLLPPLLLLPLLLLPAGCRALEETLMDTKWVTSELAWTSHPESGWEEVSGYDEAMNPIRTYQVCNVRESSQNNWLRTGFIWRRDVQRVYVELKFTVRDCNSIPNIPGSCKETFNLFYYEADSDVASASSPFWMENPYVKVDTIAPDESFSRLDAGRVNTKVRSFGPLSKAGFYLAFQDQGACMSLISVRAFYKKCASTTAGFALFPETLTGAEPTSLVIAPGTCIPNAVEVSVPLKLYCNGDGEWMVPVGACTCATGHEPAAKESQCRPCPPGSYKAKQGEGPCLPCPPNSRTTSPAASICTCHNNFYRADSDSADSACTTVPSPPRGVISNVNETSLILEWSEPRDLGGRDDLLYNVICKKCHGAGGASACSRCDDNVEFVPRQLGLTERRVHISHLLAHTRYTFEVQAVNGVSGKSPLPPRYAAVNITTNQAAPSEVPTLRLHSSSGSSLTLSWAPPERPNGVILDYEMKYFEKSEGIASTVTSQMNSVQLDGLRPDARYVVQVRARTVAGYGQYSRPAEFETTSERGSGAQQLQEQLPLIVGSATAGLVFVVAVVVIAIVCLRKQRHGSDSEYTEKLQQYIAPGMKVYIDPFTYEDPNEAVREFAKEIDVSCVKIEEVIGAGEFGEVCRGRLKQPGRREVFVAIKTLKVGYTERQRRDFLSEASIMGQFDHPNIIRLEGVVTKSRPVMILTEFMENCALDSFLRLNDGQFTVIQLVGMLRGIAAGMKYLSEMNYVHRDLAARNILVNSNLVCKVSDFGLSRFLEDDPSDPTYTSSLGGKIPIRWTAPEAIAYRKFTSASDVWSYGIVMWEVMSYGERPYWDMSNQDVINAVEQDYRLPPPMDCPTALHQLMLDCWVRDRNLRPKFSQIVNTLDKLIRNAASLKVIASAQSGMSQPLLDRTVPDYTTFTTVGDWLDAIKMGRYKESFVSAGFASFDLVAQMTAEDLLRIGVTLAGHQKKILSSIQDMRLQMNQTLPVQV
The following applies: at 1 µM.

In test [5] the target is T3, Ephrin type-B receptor 3 (Homo sapiens). The following applies: at 10 µM.
Test [6] has as its target T4, Ephrin type-B receptor 4 (Homo sapiens) (UniProt P54760).
T4 sequence (whole entry): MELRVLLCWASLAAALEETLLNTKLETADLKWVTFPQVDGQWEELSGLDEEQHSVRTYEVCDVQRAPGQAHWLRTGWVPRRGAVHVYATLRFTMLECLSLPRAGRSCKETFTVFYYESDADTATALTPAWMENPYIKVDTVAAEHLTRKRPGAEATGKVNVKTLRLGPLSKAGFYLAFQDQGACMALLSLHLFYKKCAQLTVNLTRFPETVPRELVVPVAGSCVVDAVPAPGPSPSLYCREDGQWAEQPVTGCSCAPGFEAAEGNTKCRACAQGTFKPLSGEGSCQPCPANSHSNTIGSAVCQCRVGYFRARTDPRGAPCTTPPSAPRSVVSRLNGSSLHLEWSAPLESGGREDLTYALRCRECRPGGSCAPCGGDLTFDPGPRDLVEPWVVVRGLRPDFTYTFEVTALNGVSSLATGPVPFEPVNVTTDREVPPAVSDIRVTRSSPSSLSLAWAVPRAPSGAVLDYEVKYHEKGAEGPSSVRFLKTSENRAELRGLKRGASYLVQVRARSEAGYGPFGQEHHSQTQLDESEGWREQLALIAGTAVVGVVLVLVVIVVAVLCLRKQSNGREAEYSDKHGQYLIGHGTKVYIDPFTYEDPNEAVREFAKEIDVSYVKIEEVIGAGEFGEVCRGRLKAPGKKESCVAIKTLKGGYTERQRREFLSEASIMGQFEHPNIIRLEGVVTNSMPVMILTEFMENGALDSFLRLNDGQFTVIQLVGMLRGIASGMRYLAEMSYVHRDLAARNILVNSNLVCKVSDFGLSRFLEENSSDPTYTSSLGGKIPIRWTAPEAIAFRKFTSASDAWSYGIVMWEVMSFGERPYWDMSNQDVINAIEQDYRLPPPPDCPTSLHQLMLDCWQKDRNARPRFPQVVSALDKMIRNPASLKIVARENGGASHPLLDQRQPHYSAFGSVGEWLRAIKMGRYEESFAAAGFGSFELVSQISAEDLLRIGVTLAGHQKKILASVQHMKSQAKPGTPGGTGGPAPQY
The following applies: at 1 µM.

Test [7] concerns the target T4, Ephrin type-B receptor 4 (Homo sapiens). The following applies: at 10 µM.
The target of test [8] is Receptor tyrosine-protein kinase erbB-4 (Homo sapiens) (UniProt Q15303). The following applies: at 1 µM.
The target is the same in test [9]. The following applies: at 10 µM.
For test [10], the target named is Focal adhesion kinase 1 (Homo sapiens) (UniProt Q05397). The following applies: at 1 µM.

Molecules are shown by their SMILES.

Receptor tyrosine-protein kinase erbB-4 (Homo sapiens), sequence (Q15303 whole entry): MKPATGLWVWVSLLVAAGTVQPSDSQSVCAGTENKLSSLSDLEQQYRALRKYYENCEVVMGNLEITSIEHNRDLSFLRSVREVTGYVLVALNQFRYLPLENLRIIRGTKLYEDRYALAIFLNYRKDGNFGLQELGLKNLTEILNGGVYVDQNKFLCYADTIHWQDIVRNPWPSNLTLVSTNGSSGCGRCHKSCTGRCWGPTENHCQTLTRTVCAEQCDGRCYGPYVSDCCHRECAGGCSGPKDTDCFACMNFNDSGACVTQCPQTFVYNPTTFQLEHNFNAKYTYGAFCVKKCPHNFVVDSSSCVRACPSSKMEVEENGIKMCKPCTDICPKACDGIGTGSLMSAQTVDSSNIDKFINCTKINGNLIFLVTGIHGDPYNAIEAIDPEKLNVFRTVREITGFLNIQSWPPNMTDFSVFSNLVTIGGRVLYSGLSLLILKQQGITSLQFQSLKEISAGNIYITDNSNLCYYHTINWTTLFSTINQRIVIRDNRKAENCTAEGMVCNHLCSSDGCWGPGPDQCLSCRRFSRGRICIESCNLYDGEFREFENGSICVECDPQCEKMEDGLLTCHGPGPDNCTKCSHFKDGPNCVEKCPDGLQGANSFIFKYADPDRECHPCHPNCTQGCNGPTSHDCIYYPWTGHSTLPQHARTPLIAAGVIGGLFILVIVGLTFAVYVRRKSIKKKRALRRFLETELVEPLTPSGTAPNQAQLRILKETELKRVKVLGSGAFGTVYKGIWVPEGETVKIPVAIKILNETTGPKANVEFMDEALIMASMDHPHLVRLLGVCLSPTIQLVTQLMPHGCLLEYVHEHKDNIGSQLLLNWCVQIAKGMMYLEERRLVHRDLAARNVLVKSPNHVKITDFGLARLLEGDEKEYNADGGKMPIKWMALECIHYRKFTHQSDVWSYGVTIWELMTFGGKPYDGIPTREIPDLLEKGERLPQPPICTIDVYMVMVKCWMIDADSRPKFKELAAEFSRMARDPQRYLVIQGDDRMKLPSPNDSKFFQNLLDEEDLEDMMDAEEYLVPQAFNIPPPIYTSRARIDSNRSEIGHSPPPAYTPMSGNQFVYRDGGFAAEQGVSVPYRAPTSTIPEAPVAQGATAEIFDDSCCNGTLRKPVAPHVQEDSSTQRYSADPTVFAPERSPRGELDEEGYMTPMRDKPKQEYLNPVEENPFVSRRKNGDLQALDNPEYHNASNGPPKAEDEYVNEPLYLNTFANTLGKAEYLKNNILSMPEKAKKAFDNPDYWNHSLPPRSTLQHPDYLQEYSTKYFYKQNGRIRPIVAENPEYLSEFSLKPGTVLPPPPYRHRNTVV
Focal adhesion kinase 1 (Homo sapiens), sequence (Q05397 2-1052 limits assumed): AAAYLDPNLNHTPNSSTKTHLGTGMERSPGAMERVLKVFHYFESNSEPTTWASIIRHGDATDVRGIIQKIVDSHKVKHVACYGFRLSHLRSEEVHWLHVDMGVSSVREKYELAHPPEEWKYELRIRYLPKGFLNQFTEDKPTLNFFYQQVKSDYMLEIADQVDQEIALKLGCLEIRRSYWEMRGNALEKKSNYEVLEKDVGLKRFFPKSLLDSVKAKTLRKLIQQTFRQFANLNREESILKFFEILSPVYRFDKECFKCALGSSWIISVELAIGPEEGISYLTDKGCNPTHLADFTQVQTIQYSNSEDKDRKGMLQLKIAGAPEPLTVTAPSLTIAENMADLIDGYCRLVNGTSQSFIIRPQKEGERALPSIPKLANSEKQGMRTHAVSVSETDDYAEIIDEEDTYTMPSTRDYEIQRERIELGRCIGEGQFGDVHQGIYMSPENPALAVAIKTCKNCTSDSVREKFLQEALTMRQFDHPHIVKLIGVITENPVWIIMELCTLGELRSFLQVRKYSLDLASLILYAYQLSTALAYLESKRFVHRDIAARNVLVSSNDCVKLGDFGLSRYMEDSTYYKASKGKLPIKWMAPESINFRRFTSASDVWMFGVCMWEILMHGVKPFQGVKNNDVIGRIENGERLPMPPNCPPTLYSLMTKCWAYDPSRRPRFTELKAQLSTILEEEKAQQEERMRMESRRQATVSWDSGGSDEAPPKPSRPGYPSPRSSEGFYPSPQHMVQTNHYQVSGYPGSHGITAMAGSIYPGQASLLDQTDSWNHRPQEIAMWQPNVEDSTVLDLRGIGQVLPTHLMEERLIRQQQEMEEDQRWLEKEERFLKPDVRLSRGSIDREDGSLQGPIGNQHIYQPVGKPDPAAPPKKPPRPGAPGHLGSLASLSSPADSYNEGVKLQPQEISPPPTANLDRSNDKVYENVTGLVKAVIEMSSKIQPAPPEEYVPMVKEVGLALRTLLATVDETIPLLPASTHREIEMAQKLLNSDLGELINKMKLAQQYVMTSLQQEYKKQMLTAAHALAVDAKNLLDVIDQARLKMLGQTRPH

Take `COc1ccc(S(=O)(=O)N(CCO)c2ccccc2CN(C)C/C=C/c2ccc(Cl)cc2)cc1`: the residual activity in test [1] is 90%; in [2] it was 115%; in test [3] it was 120%; in test [4] it was 112% (inactive); in test [5] it was 107%; in test [6], 86%. The residual activity worked out at 79% in [7], 110% in test [8], 77% in test [9] and 93% in [10].

One may read the residual activity as the signal under treatment as a percentage of the control signal.
